IDE cell inh: inhibits human insulin-degrading enzyme in HEK cells; P14735; FAbetaB cleavage, fluorescence polarization; inhibition, % at 5.59 µM; 0.41% of 320,000 active;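 active means percent inhibition above the average of all tested compounds plus 3 SD, set per screening campaign, cut at about 16% in these data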;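 further: IDE supplied by intact live HEK cells; FP after avidin binding of uncleaved biotin substrate so inhibition keeps polarization high; 0% = DMSO wells and 100% = 60 µM reference IDE inhibitor Ii1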
IDE act: IDE (human) activation, cell-based; HEK cells, FAbeta-B cleavage, fluorescence polarization; 0% vehicle, 100% cell-free pure enzyme wells; activation, % at 5.96 µM; 0.073% of 340,000 active; AID 493087;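 active means activation above the mean of all tested compounds plus 3 SD, set per screening campaign, cut at about 17% in these data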
LANA-H2A inh: blocks KSHV LANA binding to histone H2A/H2B; Q9QR71; cell-free LANA-H2A/H2B peptide, fluorescence polarization; inhibition, % (no concentration beside the values); 0.6% of 320,000 active; in the data active means inhibition mostly above about 10%, no sharp cut-off; inactive means mostly below about 6.7%
Mot1-301 SUMO: blocks SUMOylation pathway, rescuing yeast Mot1-301 growth; S. cerevisiae Mot1-301 growth rescue, ATP luminescence, 38.5C; percent above DMSO median, 100 means doubled; AID 2716; growth rescue, % at 18.8 µM; 1% of 320,000 active;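 active means every valid replicate shows activation above 250% relative to neutral control wells; inactive means the rest, any valid replicate at or below 250%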;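 further: OY570 slx delta 5 strain wells were the positive control but not used for scaling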
HDAC3 inh: blocks human histone deacetylase 3; inhibition, % at 8.3 µM; O15379; 0.15% of 320,000 active; AID 2718; recombinant HDAC3, fluorogenic peptide/trypsin coupled, fluorescence; in the data active means inhibition above about 26%, passing the limit was not always enough
* = called active by the depositor; ? = inconclusive; . = no result shown; + = active, no number. The list is not random: actives were taken first. Their share in the collection is about 2.1%.

SMILES	IDE cell inh	IDE act	LANA-H2A inh	Mot1-301 SUMO	HDAC3 inh
CC(C(=O)Nc1ccccc1)N1CCN(C(=O)c2ccco2)CC1 (stereo not given)	2.6	1.6	68.1*	0.7	-1.0
CC(=N\Nc1ccc(Cl)cc1)/C(=N/O)C(=O)Nc1ccccc1	1.0	0.0	-12.3	256.2*	11.1
COCCN(Cc1nc(C(c2ccccc2)c2ccccc2)no1)C(C)C	2.3	2.2	-3.3	3.7	-4.4
O=C(Nc1ccccc1O)c1ccc(Cl)cc1	-2.1	1.3	3.2	.	90.7*
COc1cc(/C=C(\C#N)c2nc3ccccc3[nH]2)cc(Br)c1OCc1ccccc1	-0.4	0.0	.	486.9*	.
Cc1nn(C(=O)CNC(=O)c2ccccc2)c(C)c1C	2.4	5.9	9.6*	-4.1	-1.0
CC(=O)N1N=C(c2cccs2)CC1c1cccs1 (stereo not given)	3.0	3.0	0.0	601.3	-9.1
CNCCNC[C@H](Cc1cccc2ccccc12)NCCc1ccccc1	4.7	2.5	2.7	-11.9	-0.2
OC(CN1CCC(Cc2ccccc2)CC1)c1ccccc1 (stereo not given)	9.1	0.8	-2.7	7.9	2.9
CC(C)(C)NC(=O)CN(CCN1CCOCC1)C(=O)CNS(=O)(=O)c1ccc(Cl)cc1	-3.9	5.1	5.6	177.0	4.9
CC(C)CN1CCC(=O)N([C@H](CO)c2ccccc2)CC1	3.4	36.7*	-6.4	-1.1	0.3
COC(=O)C1CSc2[nH]c(=O)sc2C1c1ccc(OC)c(OC)c1 (stereo not given)	6.6	5.4	0.1	-8.0	5.7
O=C(Nc1ccccc1C(=O)O)c1cccc(S(=O)(=O)Nc2ccc(Br)cc2)c1	8.1	-0.2	18.7*	-4.4	2.8
S=C(Nc1ccccc1Cl)N1CCCCCC1	-5.9	2.6	-3.3	4.7	2.7
CCOc1ccc(S(=O)(=O)/N=C(/Nc2ccc(C(C)=O)cc2)c2ccccc2)cc1	1.5	-1.6	6.1	24.3	14.7
CCOC(=O)/C(=N\Nc1cccc(C(F)(F)F)c1)N1CCOCC1	2.5	-1.6	-0.6	266.0*	8.2
Cc1ccc2c(c1)c1c(n2CC(O)CNC2CCCC2)CCCC1 (stereo not given)	5.1	17.6*	-2.8	-28.6	3.6
O=C(CCCOc1ccc(Br)cc1)Nc1nnc(C2CC2)s1	1.2	-0.1	.	122.7	2.8
COc1ccc2ccccc2c1/C=N\NC(=O)c1cccnc1	-3.9	.	2.1	-0.7	0.0
CCC(CC)C(=O)Nc1nnc(SCC(=O)NC(C)(C)C)s1	6.6	5.3	7.3	923.6*	-0.2
O=C(CSc1nnc(SCc2ccc(Cl)cc2)s1)N1CCOCC1	5.5	2.7	-2.2	-12.7	-7.3
Cc1ccc(OCc2nnc(SC(C)C(=O)O)n2Cc2ccccc2)cc1 (stereo not given)	2.8	11.4	10.7*	26.5	-2.4
Cc1c(/C=N/NC(=O)c2cccnc2)c2ccccc2n1Cc1ccccc1	3.9	.	11.8*	14.7	2.3
COc1ccc2[nH]cc(CCNC(=O)C3CCCCC3)c2c1	2.8	4.6	12.4*	7.5	0.8
Cc1cc(N2CCCC2)ccc1/C=C1/C(=O)N(C)C(=S)N1C	30.8*	-63.1	1.0	4.6	-1.6
SMILES	IDE cell inh	IDE act	LANA-H2A inh	Mot1-301 SUMO	HDAC3 inh
COc1ccc2c(C#N)c3ccccn3c2c1	7.6	-1.4	4.5	-0.3	?
CC(=O)c1cc2c(cc1NC(=O)C1CN(C(C)=O)c3ccccc3O1)OCO2 (stereo not given)	1.5	2.5	2.8	17.2	1.2
COc1ccc(NC(=O)C(Cc2cc(C)cc(C)c2)C(C)C(=O)O)cc1 (stereo not given)	-5.4	1.3	-0.6	1.8	-6.0
COc1ccc(N2CCN(CCNC(=O)CCCn3c(=O)[nH]c4cc(Cl)ccc4c3=O)CC2)cc1	-0.3	1.6	19.5*	0.3	-1.2
COc1ccc(N2CC(C(=O)NCCC3=CCCCC3)CC2=O)c(OC)c1 (stereo not given)	3.0	-1.9	-0.1	477.4	?
COC(=O)Cc1cc(=O)oc2cc(OC)ccc12	4.5	7.5	67.1*	26.1	-40.4
Nn1c(SCC(=O)NNC(=O)c2ccccc2)nnc1-c1ccccc1F	-0.5	4.0	0.9	-17.0	-10.8
O=C(CCCl)N1c2ccccc2C=Cc2ccccc21	.	5.4	.	.	.

Compound activity: PubChem, several laboratories
